# Measured values: the supplement of paper PMC6555819
# Columns and labels:
# Assay in all cases: PBM binding z-score (relative to random genomic background probes); higher = stronger binding; sequences stand for … in GC…GCGATTGACAGCGTAGAATGAAGG
# [1] = system: PPARg:RXRa DBDmut IVT, anti-RXR (DBD mutation: RXRa K156A/R161A, NR concentration 270 nM, RXRa partner concentration 90 nM)
# In short: (§1)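 Antibodies against each partner of ligand-free nuclear receptor dimers (one per run) detected binding on custom Agilent 4×180K protein-binding microarrays after 1 h incubation. The double-stranded probes had 34-nt variable regions carrying direct-repeat seeds, single-nucleotide variants, half-site ablations and random human genomic background sequences. Binding z-scores, from regression-normalized fluorescence, use the random background probes as reference.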
# [2] = system: PPARg:RXRa IVT, anti-PPARg (NR concentration 270 nM, RXRa partner concentration 90 nM)
# In short: as §1
# [3] = system: PPARg DBDmut:RXRa IVT, anti-PPARg (DBD mutation: PPARg1 K132A/R137A, NR concentration 270 nM, RXRa partner concentration 90 nM)
# In short: as §1
# [4] = system: PPARg DBDmut IVT, anti-PPARg (DBD mutation: PPARg1 K132A/R137A, NR concentration 270 nM)
# In short: as §1
# [5] = system: PPARg homodimer (NR concentration 180 nM)
# In short: as §1
# [6] = system: PXR:RXRa (NR concentration 270 nM, RXRa partner concentration 90 nM)
# In short: as §1
# [7] = system: PXR homodimer (NR concentration 270 nM)
# In short: as §1
# [8] = system: RARa:RXR (NR concentration 270 nM, RXRa partner concentration 90 nM)
# In short: as §1
# [9] = system: RARa homodimer (NR concentration 270 nM)
# In short: as §1
# [10] = system: RARb:RXRa (NR concentration 270 nM, RXRa partner concentration 90 nM)
# In short: as §1
# [11] = system: RARb homodimer (NR concentration 270 nM)
# In short: as §1
# [12] = system: RARg:RXRa (NR concentration 270 nM, RXRa partner concentration 90 nM)
# In short: as §1
# [13] = system: RARg homodimer (NR concentration 270 nM)
# In short: as §1
# [14] = system: RXRa DBDmut IVT, anti-RXR (DBD mutation: RXRa K156A/R161A, NR concentration 90 nM)
# In short: as §1
# [15] = system: RXRa homodimer (NR concentration 180 nM)
# In short: as §1
# [16] = system: THRa:RXRa (NR concentration 90 nM, RXRa partner concentration 90 nM)
# In short: as §1
# [17] = system: THRa homodimer (NR concentration 90 nM)
# In short: as §1
# [18] = system: VDR homodimer (NR concentration 270 nM)
# In short: as §1
Sequence,PBM binding z-score [1],PBM binding z-score [2],PBM binding z-score [3],PBM binding z-score [4],PBM binding z-score [5],PBM binding z-score [6],PBM binding z-score [7],PBM binding z-score [8],PBM binding z-score [9],PBM binding z-score [10],PBM binding z-score [11],PBM binding z-score [12],PBM binding z-score [13],PBM binding z-score [14],PBM binding z-score [15],PBM binding z-score [16],PBM binding z-score [17],PBM binding z-score [18]
ATCTCTAGGTAACAAAGTTCAGTGAATGCCGAAC,3.03,3.03,1.17,0.837,1.24,2.36,2.09,1.61,0.834,2.4,2.76,2.04,1.99,0.878,1.36,1.56,0.601,2.02
CAAACTAGATCACGAAAGGTCAAAGTCGAATGAC,3.85,4.1,1.64,2.11,4.54,5.85,2.42,6.41,2.84,4.5,4.84,5.87,5.31,1.47,6.64,3.96,1.07,2.71
CCTACTGGGCCCCGAAAGGTCATTGATTCAGTGA,0.503,2.11,-1.53,-0.961,2.6,4.66,1.26,5.15,1.3,3.6,4.21,4.35,3.23,-0.457,4.99,3.04,1.03,1.81
CATTACGGGTCACGAGGTTATAGCACGACGAGCG,5.61,5.99,1.73,1.78,4.62,4.8,0.703,6.52,1.04,4.68,4.22,6.35,5.8,2.21,8.02,3.82,1.56,2.52
CCTGACGGGTCAAGGTTATAGCACGGGTGGTACG,0.0106,1.52,-0.561,-0.647,1.94,2.74,0.233,3.65,0.717,3.78,3.21,4.37,4.65,0.202,4.64,2.63,0.682,1.34
ACTAGTTGGTCAGCTGAGGACACACACAATTCGG,0.766,1,0.592,0.377,0.0418,1.38,0.241,1.05,0.18,1.52,1.64,1.18,1.82,0.558,0.282,4.7,4.2,0.259
TCGAGTAGTTTACCAATGGGGCATTCAGCTTTCT,0.933,-0.146,-0.382,0.0492,-0.418,-0.0619,-0.235,0.338,-0.982,0.0508,0.239,-0.401,-0.51,0.878,-0.356,-0.217,-0.644,-0.305
ATCTGTAGGTAAAGTTCAGTGAAAGATCGATAGA,1.48,2.2,1.04,0.902,1.06,1.41,1.84,0.99,0.559,2.53,2.24,1.86,2.25,1.35,1.16,0.595,-0.247,1.83
AGAATGAGGTTATACGTAGATCAGGGACGAAAGT,3.78,2.16,1.14,1.42,0.4,1.12,0.405,1.49,0.392,1.42,0.962,1.77,1.35,1.87,2.14,2.39,0.878,1.06
GAATATAGGTAATACAAGGTGAAAGTCCGATTGT,6.67,6.08,2.27,1.21,1.32,0.776,0.722,1.33,1.55,0.909,1.27,0.944,0.872,0.644,0.89,4.2,1.38,0.435
CCTACTGGGCCATTTAGAGGTCATTGATCATATG,3.95,4.32,0.156,0.0335,2.07,4.7,2.25,4.46,0.647,2.89,3.87,4.06,2.72,1.45,3.21,3.31,1.7,3.36
TCTTGTAGATCAACAGAAGGTTAAGAAAGATCGA,2.05,0.787,0.882,0.062,-0.0281,0.812,0.0567,0.954,-0.338,0.701,0.688,0.942,0.329,0.67,1.02,0.733,-0.701,-0.188
CGTCCAAGGTCAATGCTAGGTGAGTGAAAGCATT,3.33,3.79,0.0432,-0.14,1.77,3.31,0.668,3.57,0.59,4.9,3.95,5.76,6.07,3.39,4.73,3.92,2.34,2.15
CCTCGGTGGACAGAAGGTCAGAGCTGTCCGCTTT,-0.193,0.138,-2.04,-1.69,1.8,1.32,-0.447,1.66,-0.0873,2.56,2.87,2.3,1.99,-0.526,1.84,1.89,-0.379,-0.538
GCATTTAGGTAATACAAGGTGAAAGTCCGATTGT,3.13,2.5,1.39,0.568,0.826,0.319,0.3,0.911,0.039,0.715,1.06,0.319,0.48,0.617,0.375,3.89,1.59,0.0936
